Measured values taken from PubChem BioAssay AID1159580 (chemical genetic matrix, 2015).
Several values for one entry are separate records, joined by “and”; a condition that tells them apart may be missing. Equal values may be shown once. Screen size: about 5,500 compounds; about 2,000 (36%) were called active. Roughly 18% stayed inconclusive and do not appear here. Rule as the data show it: active = normalized growth mostly below about 0.91 (no sharp cut-off); inconclusive = no clear call, values can overlap the other calls; inactive = mostly above about 0.92. Some of the results follow.

Test: chemical genetic growth profiling, strain panel (AID 1159580);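 also: tested at 20 µM; growth read once vehicle control cultures reached saturation at 30 °C; 1 = growth at the plate median or of vehicle wells; lower values mean less growth of the strain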
Conditions: S. cerevisiae deletion strains, growth OD

Measured: normalized growth

COc1ccc2c(c1)OC/C(=C\c1ccc(OC)c(O)c1)C2=O
inactive: locus YAL021C, strain ccr4, stronger effect = lower value 0.985 | locus YAL030W, strain snc1, stronger effect = lower value 0.935 | locus YBR171W, strain sec66, stronger effect = lower value 0.919 | locus YBR229C, strain ROT2, stronger effect = lower value 0.967 | locus YCR088W, strain abp1, stronger effect = lower value 0.954 | locus YDL005C, strain med2, stronger effect = lower value 0.984 | locus YDL040C, strain nat1, stronger effect = lower value 0.953 | locus YDL185W, strain tfp1, stronger effect = lower value 0.909 | locus YDR001C, strain nth1, stronger effect = lower value 0.953 | locus YDR069C, strain doa4, stronger effect = lower value 0.97 | locus YDR195W, strain ref2 1.11 | locus YDR335W, strain msn5, stronger effect = lower value 0.943 | locus YEL037C, strain rad23, stronger effect = lower value 0.954 | locus YEL061C, strain CIN8 (second series), stronger effect = lower value 0.935 | locus YER016W, strain bim1, stronger effect = lower value 0.949 | locus YER111C, strain swi4, stronger effect = lower value 0.964 | locus YFR010W, strain ubp6, stronger effect = lower value 0.944 | locus YGL167C, strain pmr1, stronger effect = lower value 0.947 | locus YHR079C, strain IRE1, stronger effect = lower value 0.968 | locus YJL092W, strain hpr5, stronger effect = lower value 0.94 | locus YJL115W, strain asf1, stronger effect = lower value 0.953 | locus YJL134W, strain LCB3, stronger effect = lower value 0.949 | locus YJL154C, strain vps35, stronger effect = lower value 0.969 | locus YJL168C, strain set2, stronger effect = lower value 0.948
0.262 (active) and 0.961 (inactive): locus YJL095W, strain BCK1, stronger effect = lower value
active: locus YAL013W, strain DEP1, stronger effect = lower value 0.72 | locus YAL026C, strain drs2, stronger effect = lower value 0.865 | locus YBL061C, strain skt5, stronger effect = lower value 0.905 | locus YBR009C, strain hhf1, stronger effect = lower value 0.781 | locus YBR021W, strain FUR4, stronger effect = lower value 0.796 | locus YBR023C, strain chs3, stronger effect = lower value 0.88 | locus YBR231C, strain swc5, stronger effect = lower value 0.8 | locus YBR279W, strain paf1, stronger effect = lower value 0.912 | locus YCL011C, strain gbp2, stronger effect = lower value 0.857 | locus YCL016C, strain dcc1, stronger effect = lower value 0.881 | locus YCL029C, strain bik1, stronger effect = lower value 0.772 | locus YCL069W, strain vba3, stronger effect = lower value 0.878 | locus YDL035C, strain GPR1, stronger effect = lower value 0.818 | locus YDL074C, strain BRE1, stronger effect = lower value 0.534 | locus YDL101C, strain DUN1, stronger effect = lower value 0.665 | locus YDL192W, strain arf1, stronger effect = lower value 0.748 | locus YDR101C, strain arx1, stronger effect = lower value 0.855 | locus YDR137W, strain rgp1, stronger effect = lower value 0.705 | locus YDR150W, strain NUM1, stronger effect = lower value 0.894 | locus YDR159W, strain sac3, stronger effect = lower value 0.8 | locus YDR162C, strain NBP2, stronger effect = lower value 0.475 | locus YDR297W, strain sur2, stronger effect = lower value 0.864 | locus YDR318W, strain mcm21, stronger effect = lower value 0.574 | locus YDR334W, strain swr1, stronger effect = lower value 0.894 | locus YDR388W, stronger effect = lower value 0.913 | locus YDR392W, strain spt3, stronger effect = lower value 0.206 | locus YDR502C, strain sam2, stronger effect = lower value 0.69 | locus YEL003W, strain gim4, stronger effect = lower value 0.806 | locus YEL061C, strain CIN8, stronger effect = lower value 0.623 | locus YER015W, strain faa2, stronger effect = lower value 0.874 | locus YER110C, stronger effect = lower value 0.79 | locus YER155C, strain BEM2 (second series), stronger effect = lower value 0.448 | locus YER155C, strain BEM2, stronger effect = lower value 0.301 | locus YER167W, strain BCK2, stronger effect = lower value 0.816 | locus YGL078C, strain dbp3, stronger effect = lower value 0.878 | locus YGL086W, strain mad1, stronger effect = lower value 0.517 | locus YGL173C, strain kem1, stronger effect = lower value 0.878 | locus YGL227W, strain vid30, stronger effect = lower value 0.813 | locus YGL240W, strain doc1, stronger effect = lower value 0.795 | locus YGL248W, strain PDE1, stronger effect = lower value 0.603 | locus YGL253W, strain hxk2, stronger effect = lower value 0.8 | locus YGR078C, strain PAC10, stronger effect = lower value 0.487 | locus YGR135W, strain pre9, stronger effect = lower value 0.684 | locus YGR229C, strain SMI1, stronger effect = lower value 0.386 | locus YGR252W, strain gcn5, stronger effect = lower value 0.545 | locus YHR013C, strain ard1, stronger effect = lower value 0.783 | locus YHR027C, strain rpn1, stronger effect = lower value 0.909 | locus YHR079C, strain IRE1 (second series), stronger effect = lower value 0.831 | locus YHR094C, strain hxt1, stronger effect = lower value 0.812 | locus YHR129C, strain ARP1, stronger effect = lower value 0.516 | locus YHR142W, strain chs7, stronger effect = lower value 0.727 | locus YHR200W, strain rpn10, stronger effect = lower value 0.864 | locus YIL066C, strain RNR3, stronger effect = lower value 0.665 | locus YIL073C, strain SPO22, stronger effect = lower value 0.631 | locus YIL125W, strain kgd1, stronger effect = lower value 0.916 | locus YIR030C, strain dcg1, stronger effect = lower value 0.854 | locus YJL095W, strain BCK1 (second series), stronger effect = lower value 0.899 | locus YJL129C, strain trk1, stronger effect = lower value 0.776 | locus YJL164C, strain tpk1, stronger effect = lower value 0.876 | locus YJL166W, strain qcr8, stronger effect = lower value 0.654 | locus YJL187C, strain SWE1 (second series), stronger effect = lower value 0.773 | locus YJR043C, strain POL32, stronger effect = lower value 0.731
0.399 (active) and 0.978 (inactive): locus YHR030C, strain SLT2, stronger effect = lower value
